Our source for the max response values is PubChem BioAssay AID2314 (National Center for Advancing Translational Sciences (NCATS), 2010).

Among all 300,000 compounds or so, about 37,000 (12%) were called active. The sample holds actives, similar compounds and a random draw of the others, so the mix is not that of the screen. A number with no mark means an inactive call. No stated cut-off is given here; in the data, active means max response mostly above about 13% (no sharp cut-off); inactive means mostly below about 14%.

A short description of this assay: Cycloheximide Counterscreen for Small Molecule Inhibitors of Shiga Toxin. Further: read at 38.3 µM for the half of the compounds with a filed dose; 0% is about no effect. The settings on record: cell reporter, cycloheximide protein synthesis inhibition counterscreen; hits give high values. (In general: Counterscreens check selectivity or assay interference.)
As for `Cc1ccc2[nH]c(=O)c(CC(=O)O)c(-c3ccccc3)c2c1`, the max response was -1.3%.

As for `Oc1ccc(N=Cc2c(O)ccc3ccccc23)cc1`, the max response is 4.29%.

As for `CCOC(=O)/C(=C\c1ccc([N+](=O)[O-])cc1)C(=O)c1cc(C(C)=O)c(Nc2ccccc2)s1`, the max response was -4.46%.

Regarding `NNC(=O)CNC(c1ccccc1)c1cc(Cl)ccc1NC(=O)c1ccccc1` (centres undefined), the max response was -3.14%.

For `CN(C(=O)CC1C(=O)NCCN1Cc1ccc2ccccc2c1)C1CCOCC1` (centres undefined), the max response is 0.547%.

For the compound `CC1CC(C)CN(CCCNC(=O)c2csc3c2CCCCC3)C1` (centres undefined), the max response is 13.5%.

For `CS(=O)(=O)c1ccc2nc(NC(=O)C3C4C=CC(C4)C3C(=O)O)sc2c1` (centres undefined), the max response is 2.94%.

`COc1cccc(C(=O)OCc2cc(=O)oc3c(C)c(C)ccc23)c1OC`: the max response was -3.37%.

Regarding `c1cnc(Nc2nc(-c3ccc4ccccc4c3)cs2)nc1`, the max response is 42.5% (active).

As for `CC12COC3(C(=O)Nc4ccc(Cl)cn4)CC1CCC32C` (centres undefined), the max response is -1.53%.

Turning to `CCc1ccc(-c2cc(C(=O)NN3CCN(C)CC3)c3ccccc3n2)cc1`, the max response was 21.6% (active).

Turning to `COc1ccc(N(CC(=O)NC2CCCCC2)C(=O)CNC(=O)c2ccco2)c(OC)c1`, the max response is 1.11%.

As for `O=C(NNS(=O)(=O)c1ccccc1)c1cnn(-c2ccc(Cl)cc2)c1C(F)(F)F`, the max response was 1.19%.

Regarding `O=C(Nc1nnc(C2COc3ccccc3O2)o1)c1ccc(F)cc1` (centres undefined), the max response is 1.61%.

On to `O=c1[nH]c(NCCO)nnc1Cc1ccc(Cl)cc1`, for which the max response was -3.78%.

`COc1ccc(/C=C2\CCc3ccccc3C2=O)c(OC)c1OC`: the max response was 35.6% (active).

In the case of `Cc1cccc(C(=O)NNC(=O)c2cccc([N+](=O)[O-])c2)c1`, the max response is 0.787%.

Turning to `CCOC(=O)/C(=N\Nc1ccccc1Cl)N(C)C1CCS(=O)(=O)C1` (centres undefined), the max response was -5.92%.

In the case of `COc1ccc(C(CNC(=O)c2cccnc2SC)N2CCOCC2)cc1` (centres undefined), the max response was -3.3%.

In the case of `CC(=O)N1CCN(CC(c2ccccc2)c2ccccc2)CC1`, the max response is -2.13%.

With `O=C1c2ccccc2C2=Nc3ccccc3SC(c3ccccc3F)C12` (centres undefined), the max response is 9.05%.

Turning to `N/C(=N\OC(=O)/C=C/c1ccccc1)c1ccc(Br)cc1`, the max response is 1.02%.

Consider `Cc1ccccc1NC(=O)C1CCN(C(=O)NC2CCCCC2)CC1`, for which the max response was -2.51%.

For `COc1cccc(CNC(=O)C2CCCN(c3ncnc4c3nc3n4CCCCC3)C2)c1` (centres undefined), the max response was -1.2%.

On to `Oc1ccc(CN2CCN(c3ncccn3)CC2)cc1`, for which the max response was -3.1%.

As to `O=C(c1cccc(-n2cccc2)c1)N1CCN(S(=O)(=O)c2ccc(F)cc2)CC1`, the max response was 5.03%.

Regarding `CCCn1c(C2CCCN2c2nc(-c3ccc(OC)cc3)cs2)nc2ccccc21` (centres undefined), the max response was 3.07%.

Regarding `Cc1c(/C=N\NC(=O)c2cc3ccccc3o2)c2ccccc2n1C`, the max response was 5.05%.

For the compound `COc1cccc(NC(=O)CCNS(=O)(=O)c2ccc3c(c2)oc(=O)n3C)c1`, the max response was 0.768%.

For `COc1ccc(NCCc2ccccn2)cc1`, the max response is 30.6% (active).

As for `CCCOc1ccc(Cc2c(Cl)nc(SC)nc2NC)cc1`, the max response is -0.737%.

Take `COc1ccc(CCNC(=O)CN2C(=O)COc3ccc(S(=O)(=O)N4CCCC4)cc32)cc1OC`: the max response is -2.34%.

For the compound `Cc1nc2ccccc2cc1OCc1ccc(F)cc1`, the max response was 37.2% (active).

In the case of `COc1ccc(C(=O)Nc2cccc(S(C)(=O)=O)c2)cc1`, the max response was -2.97%.

For `Cc1ccccc1-n1nnc2c(=O)oc3ccccc3c21`, the max response is -0.308%.

In the case of `CCc1c(O)nc(SCC(=O)N2CCCCC2)n(-c2ccccc2C)c1=O`, the max response is -1.43%.

For the compound `CC1CCN(CC(=O)Nc2nccs2)CC1`, the max response is -2.21%.

Take `O=C(COc1ccc(Cl)cc1)NCCSc1ccccc1`: the max response is -2.45%.

With `CCOC(=O)c1cc(OC(=O)c2ccccc2Cl)n(-c2ccccc2)n1`, the max response was 28.5%.

Consider `Cc1cc2cc(CNC(=O)c3ccc(S(=O)(=O)N4CCOCC4)cc3)ccc2[nH]1`, for which the max response is -2.1%.

Consider `O=C(Nc1cccnc1)c1noc2c1CCCCC2`, for which the max response was 32.5% (active).

Consider `O=C(Oc1cccc(N2C(=O)C3C4c5ccccc5C(c5ccccc54)C3C2=O)c1)c1ccco1` (centres undefined), for which the max response was -4.24%.

`Cc1ccccc1Nc1c([N+](=O)[O-])ccc2nonc12`: the max response is 0.319%.

Consider `Cc1cc(C(=O)NCCCc2ccccc2)no1`, for which the max response was 13.1% (active).

With `Cc1ccc(CS(=O)Cc2ccc(C(=O)N3CCOCC3)o2)cc1` (centres undefined), the max response is 0.901%.

Regarding `CCNc1nc(-c2cc3ccccc3o2)cs1`, the max response was 58% (active).

Regarding `COc1ccc(NC(=O)c2sc3nc(C)nc(N4CCN(c5ccccn5)CC4)c3c2C)c(OC)c1`, the max response was -5.96%.

Consider `CCC(CC)C(=O)N1CCN(c2cccc(C)c2C)CC1`, for which the max response is 4.17%.

Turning to `CCOc1cc(/C=N/NC(=O)c2cc(-c3ccccc3)nc3ccccc23)ccc1O`, the max response is 17.7% (active).

For `CCC(=C/c1sc2ccc3ccccc3c2[n+]1C)/C=C1\Sc2ccc3ccccc3c2N1C`, the max response is -3.42%.

With `CCOC(=O)C(C)n1cnc2c(nnn2-c2ccc(F)cc2)c1=O` (centres undefined), the max response is 8.68% (active).

Turning to `CC1CCCCN1C(=O)CCS(=O)(=O)Cc1ccccc1` (centres undefined), the max response is -0.307%.

Regarding `Cc1ccc(OCC(=O)c2cc(C)n(Cc3ccco3)c2C)c([N+](=O)[O-])n1`, the max response is 43.4% (active).

As for `CCOCc1nnc(NC(=O)CSc2ccc(C)cc2)s1`, the max response was -1.61%.

Take `Oc1ccc(C2Nc3cccc4cccc(c34)N2)cc1`: the max response was -1.27%.

Regarding `CCCOc1cccc(C(=O)Nc2nnn(CCC)n2)c1`, the max response is 26.2% (active).

Regarding `COc1ccc(Cl)cc1NC(=O)CN(C)Cc1ccc(OC)c(OC)c1`, the max response was 10.8% (active).

On to `COc1ccc(/C=C/c2c(-c3cccc(C)c3)oc3ccc(-c4ccc5c(c4)OCO5)cc23)cc1`, for which the max response was -3.1%.

On to `COc1ccc(Br)cc1C1C2C=CCC(C)C2C(=O)N1Cc1ccccc1` (centres undefined), for which the max response was 2.32%.

With `Fc1ccc(Cl)cc1-c1nc(Nc2ccncc2)c2nccnc2n1`, the max response is 1.12%.

In the case of `CC(C)c1ccc2oc(=O)cc(CN3CCN(Cc4ccccc4)CC3)c2c1`, the max response is -1.81%.

Regarding `COc1ccccc1-c1cc(C(=O)NCCCn2ccnc2)no1`, the max response is -1.18%.

For the compound `Cc1cccc(NC(=O)Nc2nnc(-c3ccccc3)o2)c1`, the max response is 2.04%.

On to `C/C(=C/c1ccccc1)C(=O)N1CCN(c2ccccc2)CC1`, for which the max response is 20%.

With `O=C(c1ccco1)N1CCN(C(=O)c2cc(-c3ccccc3F)no2)CC1`, the max response was 24.9% (active).

In the case of `CCOC(=O)/C(C#N)=C/c1ccc(N2CCN(Cc3ccccc3)CC2)cc1`, the max response is 10.2% (active).

For `CCN(C(=O)COc1ccc(C(=O)c2ccccc2)cc1)c1ccccc1`, the max response is 8.19%.

On to `O=C(Cn1c(NCCO)nc2ccccc21)c1ccc(Cl)cc1Cl`, for which the max response was -1.01%.

Consider `Cc1c(Cl)c([N+](=O)[O-])nn1Cc1ccc(C(=O)N/N=C\c2cc(Cl)ccc2O)o1`, for which the max response is 9.36%.

`CCOC(=O)c1c(CN(C)C)n(-c2ccccc2)c2cc(Br)c(O)cc12`: the max response is -1.63%.

As to `N#Cc1c(Cl)nc(-c2cccnc2)nc1-c1ccccc1`, the max response is -2.59%.

On to `COc1cccc(-c2nnc(NC(=O)c3ccc(S(=O)(=O)N(CC(C)C)CC(C)C)cc3)o2)c1`, for which the max response is -5.08%.

On to `O=C(NC1CCCC1)C(=O)c1c[nH]c2ccccc12`, for which the max response was 49.1% (active).

`Cc1c(CN2CCC(n3nccc3NC(=O)CCc3ccccc3)CC2)cnn1C`: the max response is 0.463%.

On to `CCOc1ccc(S(=O)(=O)Nc2ccc(OC)nc2)cc1`, for which the max response was -3.62%.

For `COc1cc(N2CCCC2)c(OC)cc1/C=C(/C#N)c1cccc(Br)c1`, the max response was -3.93%.

With `Cc1cc(C(C)(C)C)oc1C(=O)N(CC(=O)NC1CCCC1)Cc1ccc(Cl)cc1`, the max response was 2.13%.

For the compound `Cc1cc(NC(=O)CCC(=O)N(CC(=O)NCC2CCCO2)c2ccccc2)no1` (centres undefined), the max response was -1.66%.

In the case of `Cc1cc2nc(SCCN3CCOCC3)[nH]c2cc1C`, the max response was 32.3% (active).

In the case of `COc1ccccc1OCc1nnc(SCC(N)=O)n1-c1ccccc1`, the max response was 7.05%.

For the compound `O=C(CC1CCCCC1)NCc1ccco1`, the max response is -1.2%.

Consider `CC(C)=N/N=C1/NC(=O)C(Cc2ccccc2)S1` (centres undefined), for which the max response is -3.98%.

For `COc1cc(NC(=S)NCCSc2ccc(C)cc2)cc(OC)c1`, the max response is 2.45%.

With `COc1ccc(CN2CCC(n3nccc3NC(=O)CCCc3ccccc3)CC2)cc1C`, the max response was -6.15%.

In the case of `Cc1ccc(C(=O)Nc2ccc(C)c(S(=O)(=O)N(C)C)c2)s1`, the max response is 73.5% (active).

Turning to `CC(C)(C)c1ccc(C(=O)NCCn2c(N)c(C#N)c3nc4ccccc4nc32)cc1`, the max response is -4.74%.

As for `CN(C)C(=O)c1coc2nc3ccccc3nc12`, the max response was 4.74%.

On to `Cc1cc(-c2cccs2)nc(-n2cccc2)n1`, for which the max response was 16.4%.

Consider `COc1ccc(CN2CCC(=O)c3ccccc3S2(=O)=O)cc1`, for which the max response is -4.16%.

For `Cc1ccc(C)c(NC(=O)NNC(=O)c2ccc3ccccc3c2O)c1`, the max response was 3.4%.

For `CCCOc1ccc(/C(O)=C2/C(=O)C(=O)N(CCN(C)C)C2c2ccc(OC)c(OC)c2)cc1` (centres undefined), the max response is 5.75%.

Turning to `O=C1CCCN1CCCNC(=S)Nc1ccc(F)c(Cl)c1`, the max response was 11.5%.

In the case of `CCC(NC(=O)C1CCCC1)c1ccc(C)cc1` (centres undefined), the max response was -1.61%.

Consider `COc1ccc(-n2c(C)cc(C(=O)COC(=O)c3cc(OC)c(OC)cc3NC(=O)c3cccs3)c2C)cc1`, for which the max response was -3.59%.
